Test results as given in PubChem BioAssay.
A number with no mark means an inactive call. The rule behind the calls is not given here.

What follows are compounds tested against Pantothenate synthetase (Mycobacterium tuberculosis (strain ATCC 25618 / H37Rv)) (UniProt P9WIL5) (assay: Recombinant Mtb pantothenate synthetase (PanC) inhibitors, coupled enzyme, confirmatory (AID 375;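 note: 0% = full reaction with vehicle and 100% = no enzyme background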)). Details: coupled enzyme assay; at 10 µM, active compounds read high.
Chain of Pantothenate synthetase (Mycobacterium tuberculosis (strain ATCC 25618 / H37Rv)) (P9WIL5 whole entry, looked up): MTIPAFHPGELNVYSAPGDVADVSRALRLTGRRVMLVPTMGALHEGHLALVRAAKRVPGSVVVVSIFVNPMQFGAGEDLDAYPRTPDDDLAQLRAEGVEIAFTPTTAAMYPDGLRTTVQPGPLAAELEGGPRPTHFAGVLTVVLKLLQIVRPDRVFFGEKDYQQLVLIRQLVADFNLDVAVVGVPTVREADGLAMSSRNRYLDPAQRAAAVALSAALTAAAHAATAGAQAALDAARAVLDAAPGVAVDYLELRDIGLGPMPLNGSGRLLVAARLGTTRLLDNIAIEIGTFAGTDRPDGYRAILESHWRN

Compound | inhibition [%]
COC(=O)CSc1nnc(-c2ccncc2)o1 | 0
N#CC1=C(N)SC(N)=C(C#N)C1c1ccc(C(F)(F)F)cc1 | 0
COc1ccccc1S(=O)(=O)Cc1ccc(C(=O)NCCN2CCCCCC2)o1 | 0
CC(=O)CC(=O)Nc1ccccc1NC(C)=O | 3
O=C(CSCc1ccc(F)cc1)NC1CCCC1 | 0
O=C1CCCC(O)=C1C=Nc1ccc2c(c1)oc1ccccc12 | 3
CC(Oc1ccccc1)C(=O)N1CCCc2ccccc21 (configuration not stated) | 0
Cc1ccc(-n2c3c(cc(C(=O)O)c2=O)C(=O)CC(C)(C)C3)cc1 | 3
Cc1nnc(SCC(=O)N(C(C)C)C(C)C)nc1C | 7
Cc1noc(C)c1C(=O)N1CCN(C(=O)c2sc3cc(Cl)ccc3c2Cl)CC1 | 7
CCC(=O)Nc1cc(C(=O)NCC2CCCN2CC)c(OC)cc1N(C)C (configuration not stated) | 0
Cc1ccc(Nc2cc(-n3nc(C)cc3C)ncn2)cc1 | 0
O=C(COc1ccccc1Cl)N1CCCC1 | 2
CNC(=O)CC(C(=O)O)c1ccc(OC(C)C)cc1 (configuration not stated) | 0
O=C(O)CCC1(C(=O)O)OCCc2ccccc21 (configuration not stated) | 8
C(=N/n1c2ccccc2c2ccccc21)/c1ccco1 | 0
COc1ccc(Cc2nnc3n2N=C(c2cc4ccccc4o2)CS3)cc1OC | 0
CC(=O)NC1CC2CCCC(C1)N2CC(=O)Nc1ccccc1 (configuration not stated) | 3
O=C(Nc1ccccc1)N(O)c1ccc(Cl)cc1 | 4
COc1ccccc1NC(=O)Cn1nnc(-c2ccccc2NC(=O)c2ccco2)n1 | 0
CCn1c(SCC(N)=O)nnc1-c1ccc(S(=O)(=O)N2CCN(C)CC2)cc1 | 0
CSc1oc(-c2ccccc2)nc1S(=O)(=O)c1ccc(F)cc1 | 0
